Inconclusive results are not listed. A call without a number means that no potency is given here. Calls of active or inactive are those of the source. Calls come from the whole dose curve; as a rule, active = well fitted curve in the direction sought with a large enough effect; inconclusive = small, poorly fitted or top-dose-only effect, or another doubt; inactive = no such curve, though single readings can be large; an effect the other way counts as inactive or inconclusive. Peptide text beside a SMILES is read from it. * marks the point of attachment. βNA = c1ccc2cc(N*)ccc2c1; Cbz = O=C(OCc1ccccc1)*
How the values were obtained:
[1] = target: Cellular tumor antigen p53 (Homo sapiens) (UniProt P04637); assay: Primary qHTS for small molecule compounds that upregulate eGFP-tagged delta133p53alpha (in N-terminal) cells. (AID 2060322); conditions: NCI-H358 eGFP-delta133p53alpha fluorescence, 24 h; activation: hits give high values; note: nearly all actives have a fitted effect of over 75% in size; note: potency is the fitted concentration of half-maximal effect;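 for activation: cells pre-induced with doxycycline then dosed without doxycycline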
Summary of the method: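 NCI-H358 cells pre-induced 24 h with 10 ng/ml doxycycline for eGFP-delta133p53alpha, plated dox-free and exposed 24 h at 37C to titrated compounds. Fixed, Hoechst-stained; gated GFP peak intensity by laser scanning cytometry, normalized to DMSO (0%) and 57.5 uM 5-azacytidine (100%).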

[2] = target: Aldehyde dehydrogenase, mitochondrial (Homo sapiens) (UniProt P05091); assay: qHTS for Inhibitors of the Aldehyde Dehydrogenase Family (ALDH2) Primary screen (AID 2061308); conditions: ALDH2 enzyme inhibition qHTS, 1536-well; series mostly up to 56 µM; note: nearly all actives have a fitted effect of over 55% in size
[3] = target: Retinaldehyde dehydrogenase 3 (Homo sapiens) (UniProt P47895); assay: qHTS for Inhibitors of the Aldehyde Dehydrogenase Family (ALDH1A3) Primary screen (AID 2061315); conditions: ALDH inhibition qHTS; series mostly up to 56 µM

Cellular tumor antigen p53 (Homo sapiens), sequence (P04637 whole entry, looked up): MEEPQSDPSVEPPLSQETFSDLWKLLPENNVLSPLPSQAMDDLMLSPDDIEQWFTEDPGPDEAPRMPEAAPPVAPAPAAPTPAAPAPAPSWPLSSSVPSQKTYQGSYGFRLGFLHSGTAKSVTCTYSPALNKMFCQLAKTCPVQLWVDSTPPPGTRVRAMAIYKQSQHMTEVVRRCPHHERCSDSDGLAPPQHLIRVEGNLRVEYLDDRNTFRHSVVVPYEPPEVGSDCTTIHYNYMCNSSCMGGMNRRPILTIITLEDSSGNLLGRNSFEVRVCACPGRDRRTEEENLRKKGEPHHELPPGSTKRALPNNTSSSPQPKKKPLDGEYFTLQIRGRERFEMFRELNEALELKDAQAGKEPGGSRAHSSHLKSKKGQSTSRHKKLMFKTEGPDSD

Row | Compound | activation [1] | Potency [2] | Potency [3] | activity change, negative = inhibition [2] | activity change, negative = inhibition [3] | Potency [1]
1 | c1nc(NC2CCCCCC2)c2cc(CNC[C@H]3CCCO3)sc2n1 | -0.893% (inactive) | inactive | inactive | – | – | –
2 | C/C=C(\C)C(=O)OC1CC2C(CC=C3CC(OC4CC(OC)C(OC5CC(OC)C(OC6CC(OC)C(OC7CC(OC)C(OC8CC(OC)C(OC9OC(CO)C(O)C(O)C9O)C(C)O8)C(C)O7)C(C)O6)C(C)O5)C(C)O4)CCC32C)C2(O)CCC(C(C)=O)C12C (stereo unspecified) | -13% (inactive) | – | – | 14.2% [at 11.2 µM] (inactive) | 17.2% [at 11.2 µM] (inactive) | –
3 | C=C[C@]1(C)C[C@H](O)[C@H]2C(=C)C(=O)O[C@@H]2[C@H]1C(=C)CO | 17.9% (inactive) | inactive | inactive | – | – | –
4 | O=C1c2c(O[C@@H]3O[C@H](CO)[C@@H](O)[C@H](O)[C@H]3O)cc(O)cc2OC1(O)Cc1ccc(O)cc1 (stereo partly specified) | – | inactive | inactive | – | – | 10.4 µM (active)
5 | COC(=O)C1=CO[C@@H](O[C@@H]2O[C@H](CO)[C@@H](O)[C@H](O)[C@H]2O)[C@@H]2[C@@H](C(=O)OC)[C@@H](O)C(O)[C@H]12 (stereo partly specified) | -19.8% (inactive) | inactive | inactive | – | – | –
6 | CC1(C)CCCC2(C)C1C(O)C=C(CO)C2(O)C(=O)O (stereo unspecified) | -13.7% (inactive) | inactive | inactive | – | – | –
7 | C=C1C(OC(=O)/C(C)=C\C)[C@@]23CCC4[C@@](C)(CCC[C@@]4(C)C(=O)O)C2CC[C@H]1C3OC(C)=O (stereo partly specified) | -28.2% (inactive) | inactive | inactive | – | – | –
8 | Cc1nc(N2CCN(C(=O)c3ccco3)CC2)c2c3c(sc2n1)CCCC3 | -12.9% (inactive) | inactive | inactive | – | – | –
9 | C=C(C)C1CCC2(C(=O)O[C@@H]3O[C@H](CO[C@@H]4O[C@H](CO)[C@@H](O)[C@H](O)[C@H]4O)[C@@H](O)[C@H](O[C@@H]4O[C@@H](C)[C@H](O)[C@@H](O)[C@H]4O)[C@H]3O)CCC3(C(=O)O)C(CCC4C5(C)CCC(O)C(C)(C)C5CCC43C)C12 (stereo partly specified) | -13.7% (inactive) | inactive | inactive | – | – | –
10 | CC(=O)OC1C(O)C(C)=C(CCC(C)CC(=O)O)C2(C)CCCC(C)(C)C12 (stereo unspecified) | 3.82% (inactive) | inactive | inactive | – | – | –
11 | CC1CCC(=O)CC(O)C(O)CC(=O)O1 (stereo unspecified) | 10.7% (inactive) | inactive | inactive | – | – | –
12 | O=C(O)CCc1c(C(=O)O)[nH]c2cc(Cl)cc(Cl)c12 | 3% (inactive) | inactive | inactive | – | – | –
13 | CC(=O)OC(C)(C)/C=C/C(=O)[C@](C)(O)C1[C@H](O)C[C@@]2(C)[C@@H]3CC=C4[C@@H](C[C@H](O[C@@H]5O[C@H](CO)[C@@H](O)[C@H](O)[C@H]5O)C(=O)C4(C)C)[C@]3(C)C(=O)C[C@]12C (stereo partly specified) | -10.7% (inactive) | inactive | inactive | – | – | –
14 | CC(CO)C1CCC2(C)CC3C(CO)CC(O)C3C(C)(O)C/C=C/12 (stereo unspecified) | -8.04% (inactive) | inactive | inactive | – | – | –
15 | COc1ccccc1-c1ccc(-c2cn(C(=O)N3CCCCC3Cc3ccccc3)nn2)cc1 (stereo unspecified) | -5% (inactive) | inactive | inactive | – | – | –
16 | CCC[C@@H]1O[C@@H]2C[C@H]3[C@@H]4CCC5=CC(=O)C=C[C@]5(C)[C@H]4[C@@H](O)C[C@]3(C)[C@]2(C(=O)CO)O1 | 6.33% (inactive) | inactive | inactive | – | – | –
17 | Cc1cn2c(N)c(Cl)cc(C(=O)NCC3CCN(CC(C)C)CC3)c2n1 | -0.893% (inactive) | inactive | inactive | – | – | –
18 | OC[C@H]1O[C@@H](OCCc2ccc(O)cc2)[C@H](O)[C@@H](O)[C@@H]1O | -13.7% (inactive) | inactive | inactive | – | – | –
19 | COC(=O)C12C(=O)C(C)=C(O)C1(C)C(C)=CC1C34CCC(OC3=O)C(C)(C)C4CCC12C (stereo unspecified) | -16% (inactive) | inactive | inactive | – | – | –
20 | C=C1CCC2[C@@](C)(C=O)CCC[C@]2(C)[C@H]1CC/C(C)=C/CO (stereo partly specified) | 18.3% (inactive) | inactive | inactive | – | – | –
21 | CC1(C)CC[C@]2(C(=O)O[C@@H]3O[C@H](CO[C@@H]4O[C@H](CO)[C@@H](O)[C@H](O)[C@H]4O)[C@@H](O)[C@H](O[C@@H]4O[C@H](CO)[C@@H](O)[C@H](O)[C@H]4O)[C@H]3O)[C@H](O)C[C@]3(C)C(=CCC4[C@@]5(C)CC[C@H](O[C@@H]6OC[C@@H](O)[C@H](O)[C@H]6O)[C@@](C)(C(=O)O)C5CC[C@]43C)[C@@H]2C1 (stereo partly specified) | 7.63% (inactive) | inactive | inactive | – | – | –
22 | CC(C)CC(NC(=O)OCc1ccccc1)C(=O)NC(CC(C)C)C(=O)NC(CCC(=O)O)C(=O)Nc1ccc2ccccc2c1 (stereo not drawn) (Cbz-Leu-Leu-Glu-βNA; configuration not given here) | -5.67% (inactive) | inactive | inactive | – | – | –

Source: PubChem BioAssay (NCATS)
